Compounds with a hit are over-represented: about 2.2% of the library has one in this group of screens.
MITF TRPM1 inh: MITF TRPM1 promoter inhibition in SK-MEL-5 cells. inhibition, % at 12.5 µM. SK-MEL-5 TRPM1 promoter luciferase, 24 h. 330,000 tested, 0.83% active;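 active = mean inhibition across replicates of 60% or more, whatever share of single replicates reaches that level; inconclusive = some that reach 60%, reason not given; inactive = mean inhibition across replicates below 60%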
Shn3 inh set2: inhibitors of Schnurri-3 3'UTR reporter in osteoblasts; Clone20 osteoblast Shn3 3'UTR firefly luciferase, 24 h; inhibition, % at 12.5 µM; 360,000 tested, 0.52% active;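 active = mean inhibition of at least 75% with every replicate also reaching 75%; inconclusive = mean inhibition at least 75% but some replicate below; inactive = mean inhibition below 75%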;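 note: 0% = median of neutral control wells and 100% = pilot-screen positive control compound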
LGR2 antag: blocks bursicon-induced cAMP signaling via Drosophila LGR2 | HEK293 LGR2, CRE-luciferase, bursicon-stimulated, 4 h | inhibition, % at 9.99 µM | 380,000 tested, 0.35% active;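 active = drop in luminescence signal, shown as inhibition above about 50% in the replicate tests, limit read from the data, passing the limit was not always enough; inconclusive = probably only some replicates passing the limit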;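 note: agonist challenge used bursicon conditioned medium at about half maximal strength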
LMP1 NFkB inh: reduces LMP1-driven NF-kappaB luciferase signal; 350,000 tested, 0.69% active; AID 504558; LMP1-induced NF-kappaB luciferase reporter cells, luminescence; inhibition, % at 12.5 µM; in the data active = inhibition above about 41%; inconclusive = no clear call, values can overlap the other calls;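 note: 0% = neutral control wells and 100% = reference inhibitor control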
PAX8 inh HTS: inhibitors of PAX8 transcriptional activity in RMG-I cells; RMG-I TPO-luciferase reporter, SteadyGlo, 24 h; inhibition, % at 12.6 µM; 360,000 tested, 1.2% active; AID 652154;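 active = mean replicate inhibition at least 60% with every replicate also reaching 60%; inconclusive = only one of the two criteria is met; inactive = mean below 60% and not all replicates reaching 60%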;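 note: luciferase light reporting Pax8 driven TPO promoter activity; plate controls were median of neutral control wells for no effect and mitoxantrone controls for full effect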
EWS-Fli inh: inhibitors of EWS/Fli oncoprotein transcriptional activity | 350,000 tested, 0.67% active | A673 NR0B1-luciferase reporter, viability-normalised | AID 651661 | inhibition, % at 12.6 µM;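 active = mean inhibition of at least 50% after viability correction, with every replicate also passing that limit; inconclusive = mean reaches 50% but only one of two replicates passes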;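 note: firefly luciferase signal divided by Alamar Blue viability fluorescence both relative to DMSO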
* marks the source's active call; other numbers are inactive results; ? = inconclusive; nt = no result given.

SMILES | MITF TRPM1 inh | Shn3 inh set2 | LGR2 antag | LMP1 NFkB inh | PAX8 inh HTS | EWS-Fli inh
CC1OC(OC2C(O)CC(OC3C(O)CC(OC4CCC5(C)C(CCC6C5CCC5(C)C(C7=CC(=O)OC7)C(O)CC65O)C4)OC3C)OC2C)CC(O)C1O (configuration not stated) | 70* | 2 | 87* | 62* | -16 | 46
CC/C=C/CC(=O)N[C@@H](c1ccccc1)[C@@H](O)C(=O)O[C@H]1C[C@@]2(O)[C@@H](OC(=O)c3ccccc3)C3[C@](C)(C(=O)[C@H](OC(C)=O)C(=C1C)C2(C)C)[C@@H](O)C[C@H]1OC[C@@]31OC(C)=O (some centres not stated) | nt | 22 | nt | -9 | nt | 36
O=C(N/N=C/c1c(O)n(C2CCCCC2)c(=S)[nH]c1=O)c1ccccc1 | 6 | -18 | -11 | 10 | 10 | 7
CC12CC[C@H]3[C@@H](CCC4(O)C[C@H](O)CCC34/C=N/NC(=O)c3ccccc3Cl)C1(O)CCC2C1=CC(=O)OC1 (some centres not stated) | 25 | -1 | 21 | -11 | -16 | 6
COc1ccc(CNCCc2c(C)[nH]c3ccc(OC(F)(F)F)cc23)c(OC)c1 | 92* | 90* | -2 | 21 | 13 | 20
COC(=O)[C@@H]1[C@@H](CO)[C@@H]2Cn3c(ccc(-c4cccnc4)c3=O)[C@H]1N2CCc1ccccc1 | nt | nt | -3 | nt | 11 | 0
CCCCCCn1c(=O)c(C(=O)Nc2cnccn2)c(O)c2ccccc21 | 73* | 13 | 8 | 26 | 11 | 6
COc1ccc2c(c1OC)C(=O)OC2C1c2cc3c(cc2CCN1C)OCO3 (configuration not stated) | -6 | 12 | 22 | -4 | 12 | 2
O=C(O)[C@@H]1[C@@H](CO)[C@@H]2Cn3c(ccc(-c4ccncc4)c3=O)[C@H]1N2C(=O)C1CCC1 | nt | nt | 27 | nt | nt | -8
C/C=C/c1ccc(C2[C@H]3CNC[C@@H]2N3CC2CC2)cc1 (some centres not stated) | nt | nt | -15 | nt | nt | 5
CCC1C(c2cc(OC)c(OC)c(OC)c2)c2cc3c(cc2OC1N1CCCC1)OCO3 (configuration not stated) | 8 | 17 | 11 | 0 | nt | 56*
O=[N+]([O-])c1ccc(N2CCOCC2)c2cccnc12 | 12 | -1 | -34 | 5 | -9 | 5
Cc1cccc(CN2CCN(c3ccc(Cl)cc3)CC2)c1 | -13 | 13 | -4 | 0 | 10 | 8
CN(C)C(=O)Oc1ccc(OCc2nc3ccccc3[nH]2)cc1 | 3 | 15 | 53* | 31 | 30 | 40
COC(=O)[C@@H]1[C@@H](CO)[C@@H]2Cn3c(ccc(-c4ccccc4F)c3=O)[C@H]1N2Cc1ccccc1 | nt | nt | -8 | nt | 10 | -1
Cn1ncnc2c(=O)n(C)c(=O)nc1-2 | 103* | 97* | nt | 90* | nt | nt
N#CC1c2ccccc2-n2nncc2CN1Cc1cc(Cl)cc(Cl)c1 (configuration not stated) | 97* | 81 | 102* | 62* | 106* | 62*
CN1CCN(C(=O)CN=[N+]=[N-])CC1 | nt | nt | nt | nt | -9 | -10
COCC#Cc1ccc([C@H]2[C@H](CO)N3CCCCN(C(=O)Cc4ccccn4)C[C@@H]23)cc1 | nt | nt | -15 | nt | -14 | -17
O=c1[nH]c2ccccc2n1C1CCN(C(c2ccccc2OC(F)(F)F)c2nnnn2-c2ccc3c(c2)OCCO3)CC1 (configuration not stated) | nt | -1 | 46 | nt | 94* | 15
CC(C)(C)c1cc(C=C(C#N)C#N)cc(C(C)(C)C)c1O | 84* | 93* | 45 | 24 | 109* | 48
c1cc(OCCN2CC2)ccn1 | 3 | -11 | -9 | -3 | -18 | -11
O=[N+]([O-])c1cc(Cl)c(O)c(-[n+]2c(-c3ccccc3)cc(-c3ccccc3)cc2-c2ccccc2)c1 | -15 | 6 | 13 | 0 | 33 | 8
Cc1cccc(CN2CCN(Cc3ccc(Cl)cc3)CC2)c1 | -9 | 15 | nt | 84* | nt | nt
CN1Cc2cnnn2-c2ccccc2C1C#N (configuration not stated) | 4 | -9 | 6 | -9 | -7 | 5
SMILES | MITF TRPM1 inh | Shn3 inh set2 | LGR2 antag | LMP1 NFkB inh | PAX8 inh HTS | EWS-Fli inh
CCn1c(O)c(/C=N/NC(=O)c2ccccc2)c(=O)n(CC)c1=S | nt | 3 | 2 | nt | 13 | -6
O=C(Cc1ccccc1)N1CCCCN2[C@@H](CO)[C@H](c3ccc(C#Cc4ccccc4)cc3)[C@@H]2C1 | nt | nt | 12 | nt | 27 | nt
COc1ccc2[nH]c(C)c(CCNCc3cc(OC)c(OC)c(OC)c3)c2c1 | 10 | 44 | -8 | -1 | 15 | 6
COC(=O)[C@@H]1[C@@H](CO)[C@@H]2Cn3c(ccc(C4=CCCC4)c3=O)[C@H]1N2CC1CCCC1 | nt | nt | 11 | nt | nt | 0
N#CC(C#N)=Cc1ccc(O)c(O)c1 | 2 | -8 | 26 | -3 | 17 | 8
O=C(NC[C@H]1CC[C@@H]2NC[C@@H]2O1)C1CCCC1 | nt | nt | nt | nt | 14 | 7
ClCCN(CCCl)c1ccc(-n2cnc3c(Cl)ncnc32)cc1 | 84* | 20 | 22 | 23 | 24 | 55*
C[C@H]1O[C@@H](OC2CC[C@]3(C=O)[C@H]4CC[C@]5(C)[C@@H](C6=CC(=O)OC6)CC[C@]5(O)[C@@H]4CC[C@]3(O)C2)CC2OC(C)(C)OC21 (some centres not stated) | 67* | 9 | 81* | 65* | 108* | 71*
CC(C)(O)/C=C/C(=O)[C@](C)(O)C1[C@H](O)C[C@@]2(C)C3CC=C4C(C[C@H](O)[C@@H](O)C4(C)C)[C@]3(C)C(=O)C[C@]12C (some centres not stated) | 71* | 46 | nt | 27 | nt | nt
CCCCN=C[C@]12CCC(O)CC1(O)CCC1[C@@H]2CC[C@]2(C)[C@H](C3C=CC(=O)O3)CCC12O (some centres not stated) | 78* | -31 | 85* | 2 | 107* | 73*
O=C1CC(=O)N(c2ccc(Cl)cc2)C(=O)N1 | 12 | 16 | -4 | 64* | 0 | 9
COC(=O)[C@@H]1[C@@H](CO)[C@@H]2Cn3c(ccc(C4=CCCCC4)c3=O)[C@H]1N2CC1CCCCC1 | nt | nt | 13 | nt | nt | 0
CC12CCC3C(CCC4(O)CC(O)CCC34C=O)C1(O)CCC2C1=CC(=O)OC1 (configuration not stated) | 82* | -21 | 84* | ? | 101* | 52*
N[C@@H](Cc1ccc(N(CCCl)CCCl)cc1)C(=O)O | -7 | 30 | -23 | 50* | 16 | 35

Screening data (PubChem)
